{"source": "PubChem BioAssay (NCATS)", "key": {"[1]": {"target": "Cytochrome P450 3A4 (Homo sapiens) (UniProt P08684)", "sequence (P08684 whole entry, looked up)": "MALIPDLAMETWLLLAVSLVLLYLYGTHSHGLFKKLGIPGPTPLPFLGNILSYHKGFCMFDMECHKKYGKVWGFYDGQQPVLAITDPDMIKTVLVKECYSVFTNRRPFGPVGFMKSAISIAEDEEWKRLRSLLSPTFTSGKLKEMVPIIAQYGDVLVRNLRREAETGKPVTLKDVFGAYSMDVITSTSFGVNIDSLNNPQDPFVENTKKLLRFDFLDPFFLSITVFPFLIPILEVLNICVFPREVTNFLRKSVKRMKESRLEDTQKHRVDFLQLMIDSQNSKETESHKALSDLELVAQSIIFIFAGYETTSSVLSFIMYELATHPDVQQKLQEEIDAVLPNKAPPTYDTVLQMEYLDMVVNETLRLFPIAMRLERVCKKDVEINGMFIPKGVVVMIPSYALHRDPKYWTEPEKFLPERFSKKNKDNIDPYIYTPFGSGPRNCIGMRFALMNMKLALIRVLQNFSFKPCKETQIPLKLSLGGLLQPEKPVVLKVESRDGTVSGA", "experiment": "qHTS Assay for Inhibitors and Substrates of Cytochrome P450 3A4 (AID 884); also: nearly all actives have a fitted effect of over 50% in size; also: potency is read from the fitted curve at half-maximal effect", "conditions": "recombinant CYP3A4, Luciferin-PPXE luminescence; series mostly up to 57.1 µM", "procedure,_shortened": "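20 nM human CYP3A4 with 25 uM Luciferin-PPXE (at KM) in 200 mM KPO4, preincubated 10 min with compound; NADPH regeneration started a 60 min RT reaction. Luciferin detected by luminescence, normalized to 57 uM ketoconazole as full inhibition.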"}, "[2]": {"experiment": "Stat Signaling Pathway (AID 446; active = well fitted curve in either direction with a large enough effect, not every such curve was filed as active;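 also: ME-180 cervical cancer cells given 40 pM IL-6 alongside compound; SIE-controlled beta-lactamase reporter measured as 460/530 nm FRET emission ratio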)", "conditions": "ME-180 SIE beta-lactamase reporter, IL-6 stimulated, 5 h; series mostly up to 38 µM", "procedure,_shortened": "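IL-6/STAT signaling read in ME-180 cells via an SIE beta-lactamase reporter. Stimulus was 40 pM IL-6 (its AC50) for 5 hrs, so both activation and inhibition register.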"}, "[3]": {"target": "Muscarinic acetylcholine receptor M1 (Rattus norvegicus) (UniProt P08482)", "sequence (P08482 whole entry, looked up)": "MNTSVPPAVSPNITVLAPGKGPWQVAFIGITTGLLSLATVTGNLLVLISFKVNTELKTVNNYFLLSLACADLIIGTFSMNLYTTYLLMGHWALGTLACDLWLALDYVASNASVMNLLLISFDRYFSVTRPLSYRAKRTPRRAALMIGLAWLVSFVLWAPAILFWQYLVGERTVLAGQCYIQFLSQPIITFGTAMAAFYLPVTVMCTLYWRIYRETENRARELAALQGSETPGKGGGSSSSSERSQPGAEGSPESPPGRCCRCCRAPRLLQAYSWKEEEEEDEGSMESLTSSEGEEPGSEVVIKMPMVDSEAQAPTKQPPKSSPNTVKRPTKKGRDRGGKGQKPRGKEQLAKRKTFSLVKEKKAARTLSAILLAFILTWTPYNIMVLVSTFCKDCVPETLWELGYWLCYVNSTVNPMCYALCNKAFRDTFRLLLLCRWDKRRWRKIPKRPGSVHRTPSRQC", "experiment": "qHTS Assay for Antagonists of Acetylcholine Muscarinic M1 Receptor: Kinetic Measurement of Intracellular Calcium Response (AID 943); also: nearly all actives have a fitted effect of over 75% in size", "conditions": "M1-expressing cells, kinetic intracellular calcium fluorescence; series mostly up to 35.3 µM", "procedure,_shortened": "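Intracellular calcium flux, recorded with Fluo-4 in a kinetic plate reader, served as signal; the response to carbachol at EC80 (100 nM final) was taken as maximal over minimal fluorescence after a 10 min compound pre-incubation in rat M1-CHO cells.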"}, "[4]": {"target": "Endonuclease 4 (Escherichia coli (strain K12)) (UniProt P0A6C1)", "experiment": "Counterscreen for APE1 Inhibitors: qHTS Validation Assay for Inhibitors of Endonuclease IV (AID 1708)", "conditions": "E. coli endonuclease IV, DNA cleavage fluorescence; series mostly up to 57.1 µM", "procedure,_shortened": "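Cleavage of a quenched abasic-site DNA duplex (50 nM, 5'-TAMRA, 3'-BHQ-2) by 2 nM enzyme is followed as fluorescence increase. Compounds are preincubated with enzyme 15 min at room temperature before substrate addition.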"}, "[5]": {"experiment": "qHTS for differential inhibitors of proliferation of Plasmodium falciparum line Dd2 (AID 1882);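 also: compound exposure of 72 h on infected erythrocytes; nearly all actives have a fitted effect of over 65% in size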", "conditions": "Potency: Plasmodium falciparum Dd2 proliferation inhibition; series mostly up to 28.7 µM", "procedure,_shortened": "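SYBR Green I DNA fluorescence read-out, ex 485/em 535 nm. Signals were normalized to 0.29 uM artemisinin and DMSO wells, then corrected using vehicle-only plates flanking each stack. Parasite growth ran 72 h in erythrocytes before lysis.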"}, "[6]": {"experiment": "qHTS for differential inhibitors of proliferation of Plasmodium falciparum line W2 (AID 1883);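 also: parasites grown with compound for 72 h before lysis and staining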; also: potency is read from the fitted curve at half-maximal effect", "conditions": "Potency: Plasmodium falciparum W2 proliferation inhibition; series mostly up to 28.7 µM"}, "[7]": {"experiment": "qHTS Assay for Modulators of Human Peripheral Myelin Protein 22 (PMP22) Expression/Activity (AID 1967; active = well fitted curve in the direction sought with a large enough effect in the signal ratio; the % refers to the signal ratio)", "conditions": "Cell-based PMP22 reporter, dual-color luciferase ratio, mouse Pmp22 promoter in mouse Schwann cells; series mostly up to 115 µM", "procedure,_shortened": "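MSC80 mouse Schwann cells stably carrying Pmp22 promoter–green click beetle luciferase plus EF-alpha–red luciferase control were dosed for 24h at 37 °C. Dual-colour luminescence was filter-overlap corrected; %Activity came from green/red ratio versus untreated cells.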"}, "[8]": {"experiment": "Quantitative high throughput screen for delayed death inhibitors of the malarial parasite plastid, 48 hour incubation (AID 488752); also: nearly all actives have a fitted effect of over 65% in size", "conditions": "Plasmodium falciparum growth; series mostly up to 28.7 µM", "procedure,_shortened": "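One parasite generation (48 h, 37 C, 5% CO2) of luciferase-reporter P. falciparum in erythrocytes is run with test compound; decreased luminescence indicates inhibited growth.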"}, "[9]": {"experiment": "AP1 Signaling Pathway (AID 357; active = well fitted curve in either direction with a large enough effect, not every such curve was filed as active)", "conditions": "ME-180 AP-1-bla reporter, EGF-induced, beta-lactamase ratio, 5 h; series mostly up to 38 µM", "procedure,_shortened": "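In this screen, ME-180 cells in Opti-MEM with 0.5% dialyzed FBS received EC50 EGF and compound titrations for 5 h. AP-1 reporter beta-lactamase was detected via CCF4 ratio, giving AC50 for positive and negative modulators.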"}, "[10]": {"target": "Muscarinic acetylcholine receptor M1 (Rattus norvegicus) (UniProt P08482)", "experiment": "qHTS Assay for Antagonists of Acetylcholine Muscarinic M1 Receptor: Measurement of IP-One Response (AID 944); also: nearly all actives have a fitted effect of over 75% in size", "conditions": "CHO-M1 cells, IP-One HTRF, antagonist mode; series mostly up to 46.1 µM", "procedure,_shortened": "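Steps: plate transfected CHO-M1 cells overnight; add test compound, 10 min; add carbachol (200 nM, EC80) in stimulation buffer with LiCl; incubate 30 min; add labelled IP1 tracer and anti-IP1 antibody in lysis buffer; read HTRF after 10 min.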"}, "[11]": {"experiment": "qHTS for differential inhibitors of proliferation of Plasmodium falciparum line 7G8 (AID 1815);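 also: parasite growth measured after three days of incubation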; also: potency is read from the fitted curve at half-maximal effect", "conditions": "Plasmodium falciparum 7G8 proliferation inhibition; series mostly up to 28.7 µM"}, "[12]": {"experiment": "qHTS for differential inhibitors of proliferation of Plasmodium falciparum line GB4 (AID 1816); also: potency is read from the fitted curve at half-maximal effect", "conditions": "Potency: Plasmodium falciparum GB4 proliferation inhibition; series mostly up to 28.7 µM"}, "[13]": {"experiment": "qHTS for differential inhibitors of proliferation of Plasmodium falciparum line 3D7 (AID 1876); also: potency is read from the fitted curve at half-maximal effect", "conditions": "P. falciparum 3D7 proliferation inhibition; series mostly up to 28.7 µM"}, "[14]": {"experiment": "qHTS for differential inhibitors of proliferation of Plasmodium falciparum line D10 (AID 1877);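 also: parasites grown with compound for 72 h before DNA staining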", "conditions": "series mostly up to 28.7 µM"}, "[15]": {"experiment": "qHTS for differential inhibitors of proliferation of Plasmodium falciparum line HB3 (AID 1886);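 also: parasites grown with compound for 72 h before SYBR Green readout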; also: potency is read from the fitted curve at half-maximal effect", "conditions": "Potency: Plasmodium falciparum HB3 proliferation inhibition; series mostly up to 28.7 µM"}, "[16]": {"experiment": "Validation screen for inhibitors of Lassa infection (AID 463096; calls by dose curve)", "conditions": "Lassa virus infection, cell-based; series mostly up to 46.1 µM"}, "[17]": {"experiment": "Confirmation and Secondary Assay for Modulators of Hemoglobin Beta Chain Splicing at IVS2 654 locus (AID 910)", "conditions": "HeLa EGFP-654 splicing reporter, GFP fluorescence, 48 h; series mostly up to 46.1 µM", "procedure,_shortened": "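HeLa cells stably expressing EGFP interrupted by β-globin IVS2-654 intron, seeded overnight in Opti-MEM/2% FCS, then treated 2 days at 37 °C. Restored splicing read as total peak GFP intensity per well by laser scanning cytometry (488 nm excitation, 500–520 nm emission); 500 nM antisense PNA as control.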"}}, "note": "Records with an inconclusive call do not appear. Entries that show only a call come without a potency. The source made the active and inactive calls. Unless noted, calls follow the shape of the dose curve; as a rule, active = well fitted curve in the direction sought with a large enough effect; inconclusive = small, poorly fitted or top-dose-only effect, or another doubt; inactive = no such curve, though single readings can be large; an effect the other way counts as inactive or inconclusive.", "data": [{"smiles": "CCN(CC)CCO[C@H]1CC[C@@]2(C)C(=CC[C@@H]3[C@H]2CC[C@]2(C)C(=O)CC[C@H]32)C1", "values": [{"measurement": "Potency", "setting": "[1]", "result": "inactive"}]}, {"smiles": "CP(=O)(O)CCCN", "values": [{"measurement": "outcome", "setting": "[2]", "result": "inactive"}, {"measurement": "Potency", "setting": "[3]", "result": "inactive"}, {"measurement": "outcome", "setting": "[4]", "result": "inactive"}, {"measurement": "Potency", "setting": "[5]", "result": "inactive"}, {"measurement": "Potency", "setting": "[6]", "result": "2.82 µM (active)"}, {"measurement": "outcome", "setting": "[7]", "result": "inactive"}, {"measurement": "Potency", "setting": "[8]", "result": "inactive"}]}, {"smiles": "COc1cc(CCN)ccc1O", "values": [{"measurement": "outcome", "setting": "[9]", "result": "inactive"}, {"measurement": "Potency", "setting": "[10]", "result": "inactive"}, {"measurement": "outcome", "setting": "[4]", "result": "inactive"}, {"measurement": "Potency", "setting": "[11]", "result": "inactive"}, {"measurement": "Potency", "setting": "[12]", "result": "inactive"}, {"measurement": "Potency", "setting": "[13]", "result": "inactive"}, {"measurement": "Potency", "setting": "[14]", "result": "inactive"}, {"measurement": "Potency", "setting": "[5]", "result": "inactive"}, {"measurement": "Potency", "setting": "[6]", "result": "inactive"}, {"measurement": "Potency", "setting": "[15]", "result": "inactive"}, {"measurement": "outcome", "setting": "[7]", "result": "inactive"}, {"measurement": "Potency", "setting": "[16]", "result": "inactive"}, {"measurement": "Potency", "setting": "[8]", "result": "inactive"}]}, {"smiles": "N[C@@H](Cn1cc(I)c(=O)[nH]c1=O)C(=O)O", "values": [{"measurement": "Potency", "setting": "[3]", "result": "inactive"}, {"measurement": "Potency", "setting": "[10]", "result": "inactive"}, {"measurement": "Potency", "setting": "[11]", "result": "inactive"}, {"measurement": "Potency", "setting": "[12]", "result": "inactive"}, {"measurement": "Potency", "setting": "[13]", "result": "inactive"}, {"measurement": "Potency", "setting": "[14]", "result": "inactive"}, {"measurement": "Potency", "setting": "[5]", "result": "inactive"}, {"measurement": "Potency", "setting": "[6]", "result": "inactive"}, {"measurement": "Potency", "setting": "[15]", "result": "inactive"}, {"measurement": "outcome", "setting": "[7]", "result": "inactive"}, {"measurement": "Potency", "setting": "[16]", "result": "inactive"}, {"measurement": "Potency", "setting": "[8]", "result": "inactive"}]}, {"smiles": "COc1ccc(CCN)cc1O", "values": [{"measurement": "outcome", "setting": "[9]", "result": "inactive"}, {"measurement": "Potency", "setting": "[3]", "result": "inactive"}, {"measurement": "Potency", "setting": "[10]", "result": "inactive"}, {"measurement": "outcome", "setting": "[4]", "result": "inactive"}, {"measurement": "Potency", "setting": "[11]", "result": "inactive"}, {"measurement": "Potency", "setting": "[12]", "result": "inactive"}, {"measurement": "Potency", "setting": "[13]", "result": "inactive"}, {"measurement": "Potency", "setting": "[14]", "result": "inactive"}, {"measurement": "Potency", "setting": "[5]", "result": "inactive"}, {"measurement": "Potency", "setting": "[6]", "result": "inactive"}, {"measurement": "Potency", "setting": "[15]", "result": "inactive"}, {"measurement": "outcome", "setting": "[7]", "result": "inactive"}, {"measurement": "Potency", "setting": "[8]", "result": "inactive"}]}, {"smiles": "CN1CCN(c2ccc3ccccc3n2)CC1", "values": [{"measurement": "outcome", "setting": "[4]", "result": "inactive"}, {"measurement": "Potency", "setting": "[13]", "result": "inactive"}, {"measurement": "Potency", "setting": "[14]", "result": "inactive"}, {"measurement": "Potency", "setting": "[5]", "result": "inactive"}, {"measurement": "Potency", "setting": "[15]", "result": "inactive"}, {"measurement": "outcome", "setting": "[7]", "result": "inactive"}, {"measurement": "Potency", "setting": "[8]", "result": "inactive"}]}, {"smiles": "CC(O)C(C)OC(=O)[C@@H]1C[C@@H]2c3cccc4c3c(cn4C(C)C)C[C@H]2N(C)C1", "note": "(stereo partly drawn)", "values": [{"measurement": "outcome", "setting": "[4]", "result": "inactive"}, {"measurement": "Potency", "setting": "[11]", "result": "11.2 µM (active)"}, {"measurement": "Potency", "setting": "[12]", "result": "12.6 µM (active)"}, {"measurement": "Potency", "setting": "[13]", "result": "12.6 µM (active)"}, {"measurement": "Potency", "setting": "[6]", "result": "7.94 µM (active)"}, {"measurement": "Potency", "setting": "[15]", "result": "14.1 µM (active)"}, {"measurement": "outcome", "setting": "[7]", "result": "inactive"}, {"measurement": "Potency", "setting": "[16]", "result": "inactive"}]}, {"smiles": "COc1ccc2c3c([nH]c2c1)C(C)=NCC3", "values": [{"measurement": "outcome", "setting": "[9]", "result": "inactive"}, {"measurement": "Potency", "setting": "[1]", "result": "inactive"}, {"measurement": "Potency", "setting": "[17]", "result": "inactive"}]}, {"smiles": "COc1ccc2c(c1)[nH]c1c(C)nccc12", "values": [{"measurement": "outcome", "setting": "[2]", "result": "inactive"}, {"measurement": "Potency", "setting": "[17]", "result": "inactive"}]}, {"smiles": "C[N+]1(C)CCc2cc3c(cc2C1C1OC(=O)c2c1ccc1c2OCO1)OCO3", "note": "(stereo not drawn)", "values": [{"measurement": "outcome", "setting": "[4]", "result": "inactive"}, {"measurement": "Potency", "setting": "[11]", "result": "inactive"}, {"measurement": "Potency", "setting": "[12]", "result": "inactive"}, {"measurement": "Potency", "setting": "[13]", "result": "8.91 µM (active)"}, {"measurement": "Potency", "setting": "[14]", "result": "inactive"}, {"measurement": "Potency", "setting": "[5]", "result": "inactive"}, {"measurement": "Potency", "setting": "[15]", "result": "inactive"}, {"measurement": "outcome", "setting": "[7]", "result": "inactive"}, {"measurement": "Potency", "setting": "[16]", "result": "inactive"}, {"measurement": "Potency", "setting": "[8]", "result": "inactive"}]}, {"smiles": "COc1ccc2[nH]cc(C3=CCNCC3)c2c1", "values": [{"measurement": "Potency", "setting": "[1]", "result": "1.26 µM (active)"}]}, {"smiles": "CN(C(=O)Cc1ccc(Cl)c(Cl)c1)[C@H](CN1CCCC1)c1ccccc1", "values": [{"measurement": "Potency", "setting": "[1]", "result": "6.31 µM (active)"}]}]}
